Test results taken from PubChem BioAssay AID2629 (Broad Institute, 2010).
“And” between values parts separate entries of the source, which are not always exact repeats. Identical values can stand only once. Screen size: about 320,000 compounds; about 1,900 (0.59%) were called active. The sample holds actives, similar compounds and a random draw of the others, so the mix is not that of the screen. Cut-off read from the data, not from the text of the source: active = inhibition mostly above about 10% (no sharp cut-off); inactive = mostly below about 6.7%. More than one record can exist for a structure, and the calls need not agree.

Molecular target: Protein LANA1 (Human herpesvirus 8 type P (isolate GK18)) (UniProt Q9QR71)
Sequence (Q9QR71 whole entry, looked up): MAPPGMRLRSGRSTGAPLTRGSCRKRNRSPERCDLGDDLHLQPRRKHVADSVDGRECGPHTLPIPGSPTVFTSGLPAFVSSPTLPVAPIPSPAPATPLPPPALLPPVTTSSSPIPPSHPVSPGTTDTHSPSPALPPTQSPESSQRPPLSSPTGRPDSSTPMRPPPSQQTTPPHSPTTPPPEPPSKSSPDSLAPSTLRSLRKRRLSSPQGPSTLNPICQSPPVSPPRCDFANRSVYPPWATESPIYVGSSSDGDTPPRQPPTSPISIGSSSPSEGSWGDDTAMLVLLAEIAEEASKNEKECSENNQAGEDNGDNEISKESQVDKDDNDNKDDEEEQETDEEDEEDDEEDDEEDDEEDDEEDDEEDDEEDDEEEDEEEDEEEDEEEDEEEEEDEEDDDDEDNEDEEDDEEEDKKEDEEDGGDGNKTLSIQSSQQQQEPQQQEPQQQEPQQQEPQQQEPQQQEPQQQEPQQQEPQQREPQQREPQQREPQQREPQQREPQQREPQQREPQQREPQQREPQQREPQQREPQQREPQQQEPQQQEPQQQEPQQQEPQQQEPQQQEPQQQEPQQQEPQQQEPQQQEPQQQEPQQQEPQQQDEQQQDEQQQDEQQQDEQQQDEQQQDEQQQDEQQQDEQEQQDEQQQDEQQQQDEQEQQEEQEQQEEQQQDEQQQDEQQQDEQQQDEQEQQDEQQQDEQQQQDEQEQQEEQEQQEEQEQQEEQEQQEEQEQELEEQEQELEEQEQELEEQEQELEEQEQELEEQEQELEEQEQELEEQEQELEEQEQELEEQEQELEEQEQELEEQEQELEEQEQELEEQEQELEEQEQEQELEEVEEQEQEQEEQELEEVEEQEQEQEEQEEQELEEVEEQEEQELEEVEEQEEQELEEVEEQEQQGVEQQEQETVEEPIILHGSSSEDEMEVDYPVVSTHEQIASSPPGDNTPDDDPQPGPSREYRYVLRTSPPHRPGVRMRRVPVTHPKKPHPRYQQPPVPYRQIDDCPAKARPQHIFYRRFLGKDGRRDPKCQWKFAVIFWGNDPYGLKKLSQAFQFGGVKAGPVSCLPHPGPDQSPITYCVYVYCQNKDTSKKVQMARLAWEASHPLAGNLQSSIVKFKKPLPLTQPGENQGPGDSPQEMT
Experiment: blockers of LANA interaction with H2A/H2B – biochemical, FP readout, HTS, primary screen (AID 2629)
Conditions: cell-free LANA-H2A/H2B peptide, fluorescence polarization, stronger effect = higher value, concentration not given here

SMILES | inhibition
O=C(N1CCCC1)C12CC3CC(C1)CC(C(=O)N1CCCC1)(C3)C2 | 15.6% (active)
COC(=O)[C@H](C(C)C)n1c(C)c(C(C)=O)c(C(C)=O)c1C | -3.34% (inactive)
CN(C)C(=O)Cn1c(=O)n(S(=O)(=O)c2ccccc2)c2ccccc21 | 14% (active)
CN(C(=O)c1cc2c(=O)n3ccccc3nc2s1)C1CCCCC1 | -5.4% (inactive)
CC(=O)c1cc(C#N)c(SCC(=O)C(C)(C)C)nc1C | -1.09% (inactive)
COc1ccc(/C=C/C(=O)c2cc(Br)ccc(=O)c2O)cc1 | 182% (active)
CN(c1ccccc1)S(=O)(=O)c1ccc(Cl)c(C(=O)OCC(N)=O)c1 | -3.79% (inactive)
CCN(CC(=O)NCc1cccs1)C(=O)/C=C/c1ccc(C)cc1 | -0.65% (inactive)
CSCC[C@H](NC(=O)N1CCn2c1nc1ccccc12)C(=O)NC1CCCCC1 | -4.45% (inactive)
CC(=O)Nc1ccc(Nc2cc(C)nc(Nc3ccc(NC(C)=O)cc3)n2)cc1 | -0.44% (inactive)
Cc1ccc(C(=O)COC(=O)CCN2C(=O)C3C4CCC(C4)C3C2=O)cc1C (configuration not stated) | 0.254% (inactive)
COc1ccc(NC(=O)CC2C(=O)OCC3CCCCN32)cc1Cl (configuration not stated) | 6.65% (inactive)
Cc1c(C(C)CCCO)oc(=O)c2c1Oc1c(C)c(C(C)C[C@@H](C)O)oc(=O)c1C2 (some centres not stated) | -3.56% (inactive)
c1ccc(CN=C2Nc3ccccc3CS2)nc1 | -3.85% (inactive)
Cc1cccc(NS(=O)(=O)c2ccc(C)c(C(=O)NCc3cccnc3)c2)c1 | -4.62% (inactive)
CC(C)Cn1c(N)c(C(=O)COC(=O)CN2C(=O)C3CC=CCC3C2=O)c(=O)n(C)c1=O (configuration not stated) | -0.106% (inactive)
CC(C)=N/N=C1/NC(=O)C(Cc2ccccc2)S1 (configuration not stated) | 0.219% (inactive)
O=C(Nc1ccccn1)C1CCN(S(=O)(=O)c2ccccc2)CC1 | -0.314% (inactive)
CCCc1nc2c(C)cc(-c3nc4ccccc4n3C)cc2n1Cc1ccc(-c2ccccc2C(=O)O)cc1 | -5.17% (inactive)
CCNC(=S)N(CCN(CC)CC)Cc1cc2cc3c(cc2[nH]c1=O)OCCO3 | -5.92% (inactive)
CCOC(=O)N1CCN(CC(=O)Nc2cc(C)nn2-c2nc3ccccc3s2)CC1 | 16.1% (active)
C=CCSc1nc2c(c(=O)[nH]c(=O)n2C)n1Cc1ccccc1 | -0.531% (inactive)
CC(=O)c1ccc(S(=O)(=O)NC2CC(=O)N(c3ccc4c(c3)OCCO4)C2)cc1 (configuration not stated) | -5.02% (inactive)

SMILES | inhibition
CCCCN(C)CCCNC(=O)c1cc(-c2cccs2)nc2ccccc12 | -1.81% (inactive)
CC(C)Oc1ccc(C(=O)NC(C)(C)CO)cc1 | 2.55% (inactive)
CCN1C(=O)C(CC(=O)Nc2cc(C)ccc2C)SC1=Nc1ccc(S(N)(=O)=O)cc1 (configuration not stated) | -5.5% (inactive)
Cc1cc(C)cc(Oc2nc3c(C)cccn3c(=O)c2/C=C(\C#N)C(=O)NC2CCS(=O)(=O)C2)c1 (configuration not stated) | 18.8% (active)
Cc1cc(C)c(C)c(S(=O)(=O)N[C@@H](C)C(=O)OC(C)C(=O)NC(N)=O)c1C (some centres not stated) | 0.241% (inactive)
O=CN1CCN(C(=O)c2ccc3c(c2)OCO3)CC1 | 39.6% (active)
O=C(Cc1ccccc1)NC(=S)Nc1ccc(N2CCCCC2)cc1 | 2.3% (inactive)
CCC(C)NC(=O)CSC1=Nc2ccccc2C2=NC(CCC(=O)NCc3ccco3)C(=O)N12 (configuration not stated) | 4.12% (inactive)
CCN(CCn1cccn1)Cc1nc(-c2ccc(C(=O)OC)cc2)no1 | 0.645% (inactive)
O=C(CN1CCc2ccccc2C1)Nc1cccc(S(=O)(=O)N2CCOCC2)c1 | 2.86% (inactive)
O=C(Nc1cccc(F)c1)NC1CCCCCCC1 | 0.578% (inactive)
COCCCNC(=O)C1CC(=O)N(CCc2ccccc2)C1 (configuration not stated) | 0.409% (inactive)
CCN1C(=O)[C@H]2[C@@H](c3ccc(C)cc3)N3C(=O)N(c4cccc(Br)c4)C(=O)[C@@]3(CC)[C@H]2C1=O | -2.34% (inactive)
COc1ccc(NC(=O)C2CCC(CNc3c(N4CCCCC4)c(=O)c3=O)CC2)c(OC)c1 (configuration not stated) | 2.53% (inactive)
O=C(Nc1ccccc1C(=O)N1CCCCCC1)c1ccccc1Cl | -5% (inactive)
COc1ccc(C(=O)n2nc(C)c(Br)c2C)cc1OC | 2.73% (inactive)
Cc1cc(NC(=O)COC(=O)COc2ccc(Cl)cc2C)c([N+](=O)[O-])cc1C | 18.3% (active)
CCC(C)c1ccc(NC(=S)NCc2ccccn2)cc1 (configuration not stated) | -1.48% (inactive)
N/C(=N\c1nc2ccccc2o1)NC(=O)C(Cc1ccccc1)N1C(=O)c2ccccc2C1=O (configuration not stated) | -0.102% (inactive)
CC(=O)Nc1cccc(-c2nc3ccccc3s2)c1C | 55.2% (active)
COc1cc(NC(=O)COC(=O)CSc2ccc3ccccc3c2)c(C)cc1[N+](=O)[O-] | 10.3% (active)
OC1CSc2nc3ccccc3n2C1 (configuration not stated) | 0.181% (inactive)
CCNC(=O)c1cccc(NC(=O)C2CC(=O)N(CCc3ccccc3)C2)c1 (configuration not stated) | 75.8% (active)

SMILES | inhibition
CSCCC(NS(=O)(=O)c1ccc(C)cc1)C(=O)N1CCCC1 (configuration not stated) | 10.1% (active)
CCOc1c2ccc(C(=O)NCc3ccc4c(c3)OCO4)cc2nn1C | 19.6% (active)
Oc1ccc(-c2[nH]ncc2-c2nc3ccccc3s2)c(O)c1 | 3.42% (inactive)
Cc1ccccc1-n1cc(CNC(=O)CC2C(=O)NCCN2C/C=C/c2ccccc2)cn1 (configuration not stated) | -1.56% (inactive)
FC(F)Oc1ccccc1C1CC(c2ccc(Br)s2)Nc2ncnn21 (configuration not stated) | 2.23% (inactive)
O=C(CCc1nc2ccccc2c(=O)[nH]1)OCC(=O)c1cccc(Cl)c1 | -2.71% (inactive)
CCOC(=O)c1ccc(COC(=O)CCc2nc(-c3ccccc3)c(-c3ccccc3)o2)cc1 | -6.88% (inactive)
CCCCNc1nc2c(c(=O)[nH]c(=O)n2C)n1CCOc1ccccc1 | -0.364% (inactive)
CCCCN=C1N/C(=C\c2ccco2)C(=O)N1c1ccccc1 | -4.75% (inactive)
O=C(NCC1CCCO1)C1CCN(C2CCN(C(=O)C3CCCCC3)CC2)CC1 (configuration not stated) | 0.649% (inactive)
O=C(c1ccccc1)c1cccn1CC(=O)N1CCN(c2ccc(F)cc2)CC1 | 5.58% (inactive)
C/C(=N/OC(=O)c1ccc(Br)cc1)c1ccc(C)cc1 | 4.46% (inactive)
Cc1ccc(S(=O)(=O)N2CCC(Oc3ccc(-n4cnnn4)cc3)CC2)cc1 | -4.09% (inactive)
COC(=O)[C@H](Cc1ccccc1)NC(=O)[C@@H]1C[C@H]1[C@@H](NC(=O)OCc1ccccc1)c1ccccc1 | 14.2% (active)
CC(=O)Nc1cccc(NC(=O)c2c(-c3ccccc3)noc2C)c1 | 18.3% (active)
COc1ccc(Cc2cc(-c3ccc(F)cc3)n[nH]c2=O)cc1 | -1.23% (inactive)
O=C(NCCc1ccc(F)cc1)c1ccc2nccnc2c1 | 7.1% (inactive)
O=C(NCCOc1ccccc1F)Nc1ccc(Br)cc1 | 1.21% (inactive)
CCN1CCN(C2CCCCC2NS(=O)(=O)c2ccc(Cl)cc2)CC1 (configuration not stated) | 16.2% (active)
COc1ccccc1C(=O)N1CCNC(=O)C1CC(=O)Nc1ccc(Cl)cc1 (configuration not stated) | -4.24% (inactive)
COc1ccc(S(=O)(=O)N(C)C[C@@H]2Oc3ccc(NC(=O)Nc4c(C)noc4C)cc3C(=O)N([C@H](C)CO)C[C@@H]2C)cc1 | 4.41% (inactive)
Cc1occc1-c1nnc(SCC(=O)NC2CCCCC2)o1 | 14.3% (active)
COCCNc1ncnc2c1nc1n2CCCC1 | 3% (inactive)

SMILES | inhibition
CCc1nn(CCCC(=O)NC(C)c2ccccc2)c(=O)c2cc3occc3n12 (configuration not stated) | 1.99% (inactive)
COC(=O)c1ccccc1OCC(=O)N1CCN(c2ccc(Cl)cc2)CC1 | 3.13% (inactive)
Cc1noc(C)c1COc1ccc(C(=O)NCCOc2ccccc2)cc1 | 2.1% (inactive)
Cc1cccn2c(=O)c3cc(C(=O)NC4CCCCC4)sc3nc12 | 32.6% (active)
Cc1ccc(CNC(=O)c2c(-c3ccccc3)noc2C)cc1 | -3.29% (inactive)
CN(CC(=O)Nc1c(Cl)cccc1Cl)C(=O)c1ccncc1 | 111% (active)
CCCCNc1ccc(C(=O)Nc2cccc(C)n2)cc1[N+](=O)[O-] | -3.43% (inactive)
CCc1ccc(-c2nc(SCC(=O)NC3CCCC3)n[nH]2)cc1 | 1.39% (inactive)
CN(CCOc1ccc(CC2SC(=O)NC2=O)cc1)c1ccccn1 (configuration not stated) | 11.3% (active) and 1.08% (inactive)
O=C(CCn1nnc2ccccc2c1=O)N[C@@H](Cc1c[nH]c2ccccc12)C(=O)O | -3.09% (inactive)
COC(=O)c1ccc(S(=O)(=O)N2CCC(c3nc4ccccc4o3)CC2)cc1 | 1.89% (inactive)
O=S(=O)(NC1CCCCC1)c1ccc(F)c2ccccc12 | -1.01% (inactive)
FC(F)(F)c1cnc(Oc2ccccc2-c2nnc(-c3ccc(Cl)cc3)o2)c(Cl)c1 | 0.331% (inactive)
Cc1ncoc1C(=O)N1CCCC(C(=O)c2ccc3c4c(cccc24)CC3)C1 (configuration not stated) | 1.25% (inactive)
COC(=O)C1=C(C(=O)OC)C2(OC1c1ccc(Br)cc1)C(=O)c1ccccc1C2=O (configuration not stated) | 3.44% (inactive)
COc1ccc(NC(=O)CSc2nc(SC)ns2)c(OC)c1 | 0.787% (inactive)
COc1cc(C(=S)N2CCOCC2)ccc1O | 9.41% (inactive)
CCOC(=O)c1cc2cc3ccccc3cc2oc1=O | 16.8% (active)
Cc1ccc2c(c1)-c1c(ssc1=S)C(C)(C)N2C(=O)CN1C(=O)c2ccccc2C1=O | -1.1% (inactive)
Cc1nc(NC(CC(C)C)C(=O)O)c2nc(C)oc2n1 (configuration not stated) | 11.3% (active)
O=C(CSC1=Nc2ccccc2C2=NC(CC(=O)NCc3ccco3)C(=O)N12)NCc1ccco1 (configuration not stated) | -2.02% (inactive)
O=S(=O)(NC1CCCCC1N1CCC(O)CC1)c1ccc(Cl)cc1 (configuration not stated) | -2.17% (inactive)
COC(=O)[C@@H](Cc1ccccc1)NC(=O)NCCc1ccccc1 | -0.105% (inactive)
